# Activity calls are given as the source filed them. The calls were made as follows: active = hit-call score of the fitted dose curve at least 0.9, where 1 is the maximum; inactive = score below 0.9.
# Read-out: Transforming growth factor beta 1 (TGFb1), TGFB1 (gene 7040)
# Assay: BSK_KF3CT_TGFb1: BioMAP Diversity Plus: KF3CT Assay for Transforming growth factor beta 1 (TGFb1) Biomarker Activity (AID 2283072)
# Settings: primary human keratinocytes with fibroblasts; actives raise or lower the signal
# Description: BSK_KF3CT is a cell-based, multiplexed-readout assay that uses keratinocytes and foreskin fibroblasts, a human skin primary cell co-culture, with measurements taken at 24 hours after chemical dosing in a 96-well plate.BSK_KF3CT_TGFb1 is an assay component measured in the BSK_KF3CT assay. It measures TGF-b1 antibody related to regulation of gene expression using ELISA technology.Data from the assay component BSK_KF3CT_TGFb1 was analyzed into 1 assay endpoint. This assay endpoint, BSK_KF3CT_TGFb1, was analyzed with bidirectional fitting relative to DMSO as the negative control and baseline of activity. Using a type of binding reporter, gain or loss-of-signal activity can be used to understand changes in the signaling as they relate to the gene TGFB1. Furthermore, this assay endpoint can be referred to as a primary readout, because this assay has produced multiple assay endpoints where this one serves a signaling function. To generalize the intended target to other relatable targets, this assay endpoint is annotated to the growth factor intended target family, where the subfamily is transforming growth factor beta.
# The levels of cell surface (or secreted, indicated by the prefix "s") biomarker endpoints were measured by ELISA. Overt cytotoxicity to cells in confluent adherent cultures (all systems other than the BT system) was assessed by measuring total protein levels using sulforhodamine B (SRB) staining in parallel cultures at the time of biomarker measurements, indicated as SRB endpoints. For proliferation assays for adherent cell types, individual cell types are cultured at sub-confluence and relative cell numbers quantified by SRB staining at time points optimized for each system (48 h: 3C and CASM3C systems; 72 h: BT and HDF3CGF systems; 96 h: SAg system). SRB was performed by staining cells with 0.1% SRB after fixation with 10% TCA and reading wells at 560 nm.Viability and proliferation of PBMC (T cells) was quantified by Alamar Blue reduction for the SAg and BT systems. For PBMC viability (referred to as PBMC Cytotoxicity within the assay endpoint names), cells were plated (75,000/well in a 96-well plate) and then chemical samples added for 1 h before addition of activators, SEB and TSST-1 (20 ng/mL final concentration each). Cells were incubated for 90 h. Then, Alamar Blue (20 uL/well) (Invitrogen, Cat DAL1100) was added for 6 h, and the plates were read with a fluorescence microplate reader at 546/580 nm (excitation/emission). For PBMC proliferation, cells were plated and activated as above but incubated for only 16 h prior to addition of Alamar Blue. Plates were read after 6 h.
Compound,AC50,outcome
O=C(O)Cc1cc(I)c(Oc2cc(I)c(O)c(I)c2)c(I)c1,8.34 µM (active),
COC(=O)CCCCC(=O)OC,,inactive
CC1=C(/C=C/C(C)=C/C=C/C(C)=C/C(=O)O)C(C)(C)CCC1,30.1 µM (active),
CC#C[C@]1(O)CC[C@H]2[C@@H]3CCC4=CC(=O)CCC4=C3[C@@H](c3ccc(N(C)C)cc3)C[C@@]21C,,inactive
CCc1ccc(CCOc2ccc(CC3SC(=O)NC3=O)cc2)nc1 (stereo not given),,inactive
ClC1=C(Cl)C(Cl)(Cl)C(Cl)=C1Cl,9.02 µM (active),
CCCOC(=O)c1ccc(O)cc1,,inactive
NC(=O)N(O)[C@@H]1C=C[C@H](Oc2cccc(Oc3ccc(F)cc3)c2)C1,,inactive
CC(C)(C)CC(C)(C)c1ccc(O)c(-n2nc3ccccc3n2)c1,,inactive
C[C@@H]1C[C@H]2[C@@H]3CCC4=CC(=O)C=C[C@]4(C)[C@@]3(F)[C@@H](O)C[C@]2(C)[C@@]1(O)C(=O)COP(=O)(O)O,,inactive
CCC(=C(c1ccc(O)cc1)c1ccc(OCCN(C)C)cc1)c1ccccc1,9.8 µM (active),
CCCCCCCCCCCCc1ccccc1S(=O)(=O)O,12.4 µM (active),
CCCCCCC(=O)O,,inactive
Nc1cccc2c(N)cccc12,,inactive
CCCCCCCCOC(=O)CCCCCCCCC(=O)OCCCCCCCC,,inactive
CCC(C)(C)C1CCC(O)CC1 (stereo not given),,inactive
CCCCC(CC)COC(=O)CCCCC(=O)OCc1ccccc1 (stereo not given),,inactive
CC(=O)NC1(c2cccc(F)c2)CCN(CC[C@@]2(c3ccc(Cl)c(Cl)c3)CN(c3ccccc3)C(=O)CO2)CC1,,inactive
CC(O)CO (stereo not given),,inactive
N#C[C@@H]1CC(F)(F)CN1C(=O)CNC1CC2CCC(C1)N2c1ncccn1 (stereo not given in full),,inactive

Compound,AC50,outcome
CN(C)C=O,,inactive
O=C(O)c1ccccc1C(c1ccc(O)cc1)c1ccc(O)cc1,,inactive
CCCCCCCCCCCCCCCS(=O)(=O)Oc1ccccc1,,inactive
O=c1c(-c2ccc(O)cc2)coc2cc(O)ccc12,,inactive
COc1ccc([N+](=O)[O-])cc1N,,inactive
Cc1oc(-c2ccccc2)nc1CCOc1ccc(C[C@H](Nc2ccccc2C(=O)c2ccccc2)C(=O)O)cc1,7.38 µM (active),
CCOC(=O)CC(O)(CC(=O)OCC)C(=O)OCC,,inactive
CCCOc1sc(C(=O)N2CCC(c3cc(CN)ccc3F)CC2)c(C)c1Br,8.97 µM (active),
CC[C@H](c1ccc(O)cc1)[C@@H](CC)c1ccc(O)cc1,29.8 µM (active),
CCN(CC)CCNc1ccc(CNC=O)c2sc3ccc(OC)cc3c(=O)c12,26.7 µM (active),
c1ccc2c(c1)Cc1ccccc1-2,,inactive
O=[N+]([O-])c1ccc(O)cc1,,inactive
CC(C)(C)c1cccc(C(C)(C)C)c1O,36.1 µM (active),
CN1CCC[C@H]1c1cccnc1,,inactive
CC(C)(C)c1cc(C(C)(C)C)c(O)c(C(C)(C)C)c1,,inactive
CCCCCCCC(=O)O,,inactive
CCCCOCCO,,inactive
C#C[C@]1(O)CC[C@H]2[C@@H]3CCC4=CC(=O)CC[C@@H]4[C@H]3CC[C@@]21C,,inactive
CCCCCCCCCCCCCC[N+](C)(C)C,0.925 µM (active),
NC(=O)N1C(=O)C(C(=O)c2cc(Cl)cs2)c2cc(F)c(Cl)cc21 (stereo not given),7.48 µM (active),

# From PubChem BioAssay (EPA / NIEHS)
